# Assay outcomes deposited in PubChem by several laboratories.
# A1 inh: caspase 3/7 activation in MEF A1-2A-BIM cells, primary screen, A1 inhibitor project, cell-based, luminescence, HTS. AID 2462, 2010. Caspase-Glo 3/7 luminescence, 3 h; percent of clofoctol response, vehicle zero. caspase activation, % (concentration not given with the values). 330,000 compounds, 0.066% hits;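 active means over half of replicate activation scores above 10%, or exactly half above 10 with the replicate mean above 10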
# OPRM1-OPRD1 ag: agonists of OPRM1-OPRD1 heterodimerization, primary screen, cell-based, luminescence | activation, % at 9.3 µM | cells | AID 504326, 2011 | 340,000 compounds, 0.3% hits; in the data active means activation above about 18%;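 further: 0% = vehicle-treated cells and 100% = reference agonist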
# MOR-DOR inv ag: inverse agonists of MOR-DOR heterodimerization, primary screen, cell-based, luminescence | Mu-type opioid receptor (Homo sapiens) + Delta-type opioid receptor (Homo sapiens), … | AID 504357, 2011 | cell-based MOR-DOR heterodimer luminescence, inverse agonism | 340,000 compounds, 0.21% hits | inhibition, % at 9.3 µM; in the data active means inhibition above about 22%, passing the limit was not always enough;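 further: 0% = cells with DMSO and 100% = wells without cells with DMSO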
# HTR5A inv ag: HTR5A inverse agonists in luminescence cell assay, primary screen, counter-screen for OPRM1-OPRD1 heterodimer inverse agonist project, full-deck HTS; 5-hydroxytryptamine receptor 5A (Homo sapiens), P47898; HTR5A cell line, inverse agonism; inhibition, % at 9.3 µM; 340,000 compounds, 0.083% hits; AID 504634, 2011; in the data active means inhibition mostly above about 23%, no sharp cut-off; inactive means mostly below about 18%;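 further: 0% = cells with DMSO and 100% = no-cell wells with DMSO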
# Target sequence (P47898 whole entry, looked up): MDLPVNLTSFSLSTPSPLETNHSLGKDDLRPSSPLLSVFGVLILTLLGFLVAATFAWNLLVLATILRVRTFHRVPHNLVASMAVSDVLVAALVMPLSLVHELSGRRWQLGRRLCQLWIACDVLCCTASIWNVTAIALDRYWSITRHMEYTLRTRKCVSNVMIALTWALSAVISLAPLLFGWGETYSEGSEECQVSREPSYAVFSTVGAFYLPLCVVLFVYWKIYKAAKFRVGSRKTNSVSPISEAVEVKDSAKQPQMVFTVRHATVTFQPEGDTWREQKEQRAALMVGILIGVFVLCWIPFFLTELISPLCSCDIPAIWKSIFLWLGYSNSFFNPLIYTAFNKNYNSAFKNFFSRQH
# HTR5A ag ctr: HTR5A agonists in luminescence cell assay, primary screen, counter-screen for OPRM1-OPRD1 heterodimer agonist project, full-deck HTS. 5-hydroxytryptamine receptor 5A (Homo sapiens), P47898. cell-based. AID 504692, 2011. 340,000 compounds, 0.61% hits. activation, % at 9.3 µM; in the data active means activation mostly above about 9.5%, no sharp cut-off; inactive means mostly below about 7.6%;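 further: 0% = cells with vehicle only and 100% = reference agonist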
# An asterisk follows results filed as active; · = no result shown. Only some compounds are listed: those with a hit (about 1.1% of all), similar ones and a draw of the others.
SMILES,A1 inh,OPRM1-OPRD1 ag,MOR-DOR inv ag,HTR5A inv ag,HTR5A ag ctr
Oc1cccc(C(O)CNCc2ccc(OCc3ccc(Cl)cc3Cl)cc2)c1 (centres undefined),-0.4,10.4,-59.4,-35.5,12.5*
Cc1cccc(NC(=O)Cc2cccs2)n1,-1.3,0.3,-1.6,-42.6,2.7
O=C(/C=C/c1ccc(F)cc1)NC(Cc1c[nH]c2ccccc12)C(=O)O (centres undefined),0.2,-0.7,3.7,-14.7,5.5
NC(=O)c1ccc(N=C2C(=O)Nc3ccc([N+](=O)[O-])cc32)cc1,-0.3,0.1,-0.8,-13.7,4.8
CCN1/C(=C/c2ccc3ccccc3[n+]2CC)C=Cc2ccccc21,-2.3,-5.8,32.5,43.4*,-12.2
Cc1ccc(C(=O)/C=C/c2ccco2)c(O)c1,0.1,7.0,-37.2,15.0,2.3
CCCS(=O)(=O)N1CCCC(C(=O)NCCCOC(C)C)C1 (centres undefined),0.7,-2.5,15.0,2.9,4.9
O=C1CC(c2ccc(F)cc2)Cc2nc(N3CCOCC3)ncc21 (centres undefined),-0.3,-2.6,10.8,4.6,1.0
CC(=O)N(Cc1cc2ccccc2[nH]c1=O)c1ccc(C)cc1,0.7,-1.4,6.4,-35.7,9.7*
O=C(COc1ccc2ccc(=O)oc2c1)OCc1ccccc1,-0.2,0.0,0.1,-21.6,12.4*
O=C(NCc1ccccn1)c1cccc(S(=O)(=O)N2CCc3ccccc32)c1,-0.5,-1.0,5.4,-14.7,4.1
CCCn1c(C(CO)Nc2nc(C)cs2)nc2ccccc21 (centres undefined),1.0,3.3,-19.4,-4.1,1.5
CCCc1ccc2oc(C(=O)N3CCN(CCC(N)=O)CC3)c(C)c2c1,1.0,-1.5,7.4,-2.9,0.8
CC(C)Oc1ccc(C(=O)Nc2ccc(Cl)c(S(=O)(=O)Nc3ccc(Cl)cc3)c2)cc1,-1.0,13.4,-68.0,0.6,12.4*
O=C(CCC(=O)N(c1ccccc1)C(C(=O)NC1CCCC1)c1ccncc1)Nc1cccnc1 (centres undefined),-1.7,-3.3,20.4,-20.2,3.5
CCS(=O)(=O)N1Cc2ccccc2CC1C(=O)N(C)CC(=O)Nc1cccc(F)c1 (centres undefined),-0.3,-0.9,5.8,12.3,9.9*
COc1ccc(NC(=O)Nc2cccc3c2O[C@H](CN(C)S(=O)(=O)c2c(C)noc2C)[C@@H](C)CN([C@H](C)CO)C3=O)cc1,0.0,-1.0,4.5,-38.7,10.4*
O=C1c2ccccc2-c2onc3ccc(N4CCCC4)c1c23,·,18.9*,-97.2,-3.5,6.3
O=C(CNC1CCCCCC1)c1cccs1,-0.9,-5.9,32.8*,-17.0,6.3
CC(=O)n1cc(/C=N/NC(=O)c2ccccc2O)c2ccccc21,-5.1,-1.6,9.2,7.1,-1.8
Cc1cc(C)cc(N=Cc2c(O)c3ccccc3oc2=O)c1,10.3*,-0.5,2.1,-1.2,0.5
CC1Oc2ccccc2N(CC(=O)Nc2ccc(F)cc2)C1=O (centres undefined),-0.2,-2.7,12.6,-40.3,10.9*
O=C(Nc1ccccc1)C(Cl)C(=O)c1ccccc1 (centres undefined),-0.8,-19.1,95.6*,50.7*,-13.4
O=C(Cn1ncc(Cl)c(Cl)c1=O)NC1CCCCC1,-0.5,1.9,-7.4,6.1,-2.5
O=C(CC(=O)c1ccccn1)c1ccccc1,·,-1.5,7.3,6.5,-1.7
SMILES,A1 inh,OPRM1-OPRD1 ag,MOR-DOR inv ag,HTR5A inv ag,HTR5A ag ctr
C/C(=N\NC(=O)c1cc(C)nc2ccccc12)c1ccccn1,-2.8,-6.8,26.3,1.6,-0.7
CCn1cc([N+](=O)[O-])c(C(=O)N2CCCC2)n1,·,-1.8,9.8,-11.4,3.6
CS(=O)(=O)c1ccc(C(=O)Nc2nc(-c3ccco3)c(-c3ccco3)s2)cc1,·,1.4,-7.5,-108.9,44.5*
Cc1noc(C)c1CSCC(=O)N(C)CC(=O)Nc1ccc(Cl)c(Cl)c1,9.7*,-0.2,0.9,-1.0,0.4
CCC(=O)N1c2ccc(S(=O)(=O)N3CCN(c4ccc([N+](=O)[O-])cc4)CC3)cc2CC1C (centres undefined),-0.5,0.4,-2.0,-9.7,2.6
Fc1ccc(NC(=S)NC2CCN(Cc3ccccc3)CC2)cc1,1.6,1.2,-6.5,-4.2,4.0
Cc1sc(-c2ccncc2)nc1OC(=O)c1ccc(F)cc1F,1.3,1.2,-6.9,-25.6,9.8*
COCCn1c(SCC(=O)Nc2cccc(NC(C)=O)c2)nc2c([nH]c3ccccc32)c1=O,-0.4,-5.1,26.1,5.6,-2.3
CCCCN(Cc1ccco1)C(=O)c1cc2c(=O)[nH]c3ccc(C)cc3c2s1,-0.3,19.7*,-108.2,-46.6,15.9*
COc1cc(NC(=O)CSc2nnc(C)s2)cc(OC)c1,0.5,-2.6,12.5,-11.8,4.9
CCOC(=O)c1c2ccc(OCC(=O)N/N=C/c3ccc(C)cc3)cc2n2ccccc12,34.8*,1.0,-5.8,-1.3,-1.8
O=C(Nc1ccc(-c2nc3cc(NC(=O)c4cccs4)ccc3o2)cc1)c1cccs1,17.4*,-0.9,5.2,1.2,-0.9
CN1C(=O)C(O)(CC(=O)/C=C/c2ccco2)c2ccccc21 (centres undefined),0.0,-1.6,8.2,-25.7,9.6*
COc1cccc(CN(C)C(=O)c2ccc(Oc3ccccc3)cc2)c1OC,1.3,2.2,-17.9,-20.1,1.3
CCCc1ccc2oc(C(=O)N3CCN(c4cnccn4)CC3)c(C)c2c1,0.5,2.9,-15.7,-33.4,12.7*
CC(=O)Nc1ccc(NC(=O)C(C)N(C)CC(=O)Nc2ccccc2Br)cc1 (centres undefined),0.4,-3.1,13.7,-0.2,0.1
Cc1ccc2c(c1)c1c3n2CCN(C(=O)CN2CCN(C)CC2)C3CCC1 (centres undefined),0.5,-0.8,4.4,-4.5,9.1*
O=C(NCCCc1ccccc1)C(=O)NCC1OCCN1S(=O)(=O)c1cc(F)ccc1F (centres undefined),-0.4,-3.3,17.2,9.7,1.9
COc1cccc2sc(N(CCCN(C)C)C(=O)c3ccc(S(=O)(=O)N4CCc5ccccc5C4)cc3)nc12,-0.9,1.6,-6.6,-33.6,13.1
CCOc1ccc(NC(=O)CSc2nnc(C)n2CC)cc1,-0.4,-1.1,6.2,-0.2,2.4
CC(=O)c1c(C)n(CC(=O)NCc2ccco2)c2ccccc12,0.6,0.5,-2.6,9.0,9.8*
CN1CCN(c2nc3c(c(=O)n(C)c(=O)n3C)n2Cc2cccc(Br)c2)CC1,-0.2,-1.3,6.2,2.3,-0.7
Cc1nc(C(F)(F)F)c(C(=O)NC(=O)Nc2ccccc2)s1,-0.2,-1.6,7.8,5.0,-1.9
O=c1[nH]c2cc([N+](=O)[O-])ccc2c2ccccc12,·,5.5,-26.6,-8.1,2.1
CC(=O)Nc1ccc(Nc2nc3ccccc3nc2NS(=O)(=O)c2ccccc2)cc1,0.4,-2.2,12.0,13.1,12.0*
COc1ccc2c(c1)Sc1ccccc1N2CCN(C)C,0.3,19.0*,-108.0,-8.2,-4.4
